We go through five compounds from PubChem BioAssay.

The structures appear in SMILES notation. The source made the active and inactive calls.

The target in one experiment is Albumin (Bos taurus) (UniProt P02769). The experiment is described as follows: compounds binding labelled BSA control protein – biochemical, small-molecule microarray, Alexa647 label, 635/667 nm fluorescence, artefact control for SMM control protein annotation, profiling panel (AID 1118).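 Further: score merges 667 nm emission intensity and signal-to-noise per printed compound spot.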 The note with it: BSA-A647 binding, fluorescence 635 nm, higher = more signal.
Experiment [1] can be described thus: probe aXIP binding to arrayed compounds – biochemical, NeuroSMM set, 635/667 nm fluorescence, primary screen (AID 1119).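 Further: probe is the protein aXip251-270 applied at 1 µg/mL to compound-printed slides; binding of probe to printed compounds measured as 667 nm fluorescence plus signal to noise.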 The note with it: small-molecule microarray, higher = more signal, called active from +8 up or from −8 down.
Experiment [2] can be described thus: probe aNOTCH3 binding on compound microarray – biochemical, small-molecule microarray, 635/667 nm fluorescence, primary screen (AID 1120).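 Further: probe is a biotin-tagged antibody raised against NOTCH3 rather than NOTCH3 protein; score merges spot fluorescence near 667 nm with spot signal to noise.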 Particulars: higher = more signal.
The nature of experiment [3]: probe aNOTCH2 binding on compound microarray – biochemical, small-molecule microarray, 635/667 nm fluorescence, primary screen (AID 1121).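 Further: score merges feature fluorescence read at 667 nm with its signal to noise.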 The note with it: higher = more signal.
In experiment [4] the target is Carbonic anhydrase 2 (Homo sapiens) (UniProt P00918). Description: compounds binding carbonic anhydrase 2 – biochemical, small-molecule microarray, Alexa647-labelled CAII, profiling panel (AID 1122). The note with it: CAII-A647 binding fluorescence, higher = more signal.
A short description of experiment [5]: COS7 lysate on small-molecule microarray, probe aHis, 635 nm (AID 1123).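 Further: z-score combines 667nm fluorescence intensity with signal-to-noise per printed compound spot.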 Particulars: COS7 cell lysate, fluorescence, higher = more signal.
Experiment [6] in a line: probe aLAP1 signal on lysate-treated microarray – cell lysate, small-molecule microarray, COS7 lysate, primary screen (AID 1124).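 Further: lysate comes from COS7 cells expressing LAP1 and is applied at 0.3 µg/mL; score merges spot fluorescence near 667 nm with signal-to-noise over triplicate slides.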 The note with it: probe aLAP1, fluorescence, higher = more signal.
A further experiment relates to Sam68 (KHDRBS1). Description: compounds binding KHDRBS1 protein – biochemical, small-molecule microarray, 635 nm fluorescence, primary screen (AID 1125).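 Further: score merges 667 nm channel intensity with signal to noise over triplicate slides.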 The note with it: higher = more signal.
For experiment [7], the system named is Chordin-like protein 2 (CHRDL2). Description: compounds binding chordin-like 2 – biochemical, small-molecule microarray, 635 nm fluorescence, primary screen (AID 1126).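 Further: printed compound slides probed with Chrdl2 protein at 4 µg/mL for 1 h at 4 C; score merges 667 nm emission intensity with signal to noise over three replicate slides.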 The note with it: fluorescence 635 nm, higher = more signal.
Experiment [8] addresses Concanavalin-A (Canavalia ensiformis) (UniProt P02866). Description: compounds binding concanavalin A lectin – biochemical, small-molecule microarray, Alexa647 label, 635 nm, artefact control for SMM control protein annotation, primary screen (AID 1127).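 Further: z combines 667 nm emission intensity with signal-to-noise across three replicate slides.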 Particulars: ConA-A647 binding fluorescence, higher = more signal.
Experiment [9] is described as follows: compounds binding Alexa647 anti-His antibody – biochemical, small-molecule microarray, 635 nm fluorescence, artefact control for SMM control protein annotation, primary screen (AID 1128).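 Further: score merges feature fluorescence with signal-to-noise for each printed compound spot.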 The note with it: higher = more signal.
Experiment [10] concerns Human papillomavirus type 1a E7 protein (residues 1-88). Description: HPV1a E7 small-molecule binders, primary screen, biochemical, small-molecule microarray, residues 1-88, 635 nm (AID 1129). Particulars: small-molecule microarray binding, fluorescence 635 nm; higher = more signal.
The target of experiment [11] is Focal adhesion kinase 1 (Homo sapiens) (UniProt Q05397). Description: PTK2 protein binding on printed compound slides – biochemical, small-molecule microarray, 635/667 nm fluorescence, BSA, DTT, primary screen (AID 1130).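 Further: composite of spot emission at 667 nm and signal to noise over triplicate slides.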 Particulars: 635 nm fluorescence, higher = more signal.
The test system of experiment [12] is Fibrinogen (Alexa647-labelled). The experiment is described as follows: Alexa647-fibrinogen binding to printed small molecules – biochemical, small-molecule microarray, 635/667 nm fluorescence, artefact control for SMM control-protein annotation, profiling panel (AID 1131).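 Further: z-score merges 667 nm fluorescence with per-spot signal-to-noise over triplicate slides.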 The note with it: fibrinogen-A647 binding fluorescence, higher = more signal.
Experiment [13] concerns the target Follistatin (Homo sapiens) (UniProt P19883). Description: FST protein binding to printed compounds – biochemical, small-molecule microarray, 635/667 nm fluorescence, primary screen (AID 1132). Particulars: 635 nm fluorescence, higher = more signal.
Experiment [14] addresses Fibroblast growth factor 2 (Homo sapiens) (UniProt P09038). The experiment is described as follows: basic fibroblast growth factor binding to printed compounds – biochemical, small-molecule microarray, 635/667 nm fluorescence, primary screen (AID 1133). Particulars: FGF2, fluorescence 635/667, higher = more signal.
A short description of experiment [15]: JC-1 mitochondrial potential readout, lung cancer cells – cell-based, A549, JC-1 fluorescence, basal, 24 h, 100 nL, profiling panel (AID 1138).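 Further: A549 lung adenocarcinoma cells under basal conditions with no added stimulus; test concentration not given here.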 Particulars: higher = more signal.
The subject of the next experiment is Lefty1. Description: Lefty1 protein binding to printed compounds – biochemical, small-molecule microarray, 635/667 nm fluorescence, primary screen (AID 1139). Particulars: fluorescence 635/667, higher = more signal.
In experiment [16] the test system is wheat germ agglutinin (Triticum aestivum), Alexa647-labelled. The experiment is described as follows: Alexa647-WGA lectin binding to printed small molecules – biochemical, small-molecule microarray, 635/667 nm fluorescence, artefact control for SMM control-protein annotation, profiling panel (AID 1140).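 Further: score merges 667 nm feature emission with signal to noise over triplicate slides.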 The note with it: WGA-A647 binding, 635 nm fluorescence, higher = more signal.

The target in experiment [17] is Luciferin 4-monooxygenase (Photinus pyralis) (UniProt P08659). Description: inhibition of purified Photinus pyralis luciferase – biochemical, luminescence, purified enzyme, 2006 set, primary screen (AID 1141).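 Further: cell-free assay with purified firefly luciferase at 100 ng per well in PBS; test concentration not given here.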 The note with it: purified firefly luciferase, SteadyGlo luminescence, 30 min; higher = more signal, called active from +8 up or from −8 down.
Sequence of Luciferin 4-monooxygenase (Photinus pyralis) (P08659 whole entry, looked up): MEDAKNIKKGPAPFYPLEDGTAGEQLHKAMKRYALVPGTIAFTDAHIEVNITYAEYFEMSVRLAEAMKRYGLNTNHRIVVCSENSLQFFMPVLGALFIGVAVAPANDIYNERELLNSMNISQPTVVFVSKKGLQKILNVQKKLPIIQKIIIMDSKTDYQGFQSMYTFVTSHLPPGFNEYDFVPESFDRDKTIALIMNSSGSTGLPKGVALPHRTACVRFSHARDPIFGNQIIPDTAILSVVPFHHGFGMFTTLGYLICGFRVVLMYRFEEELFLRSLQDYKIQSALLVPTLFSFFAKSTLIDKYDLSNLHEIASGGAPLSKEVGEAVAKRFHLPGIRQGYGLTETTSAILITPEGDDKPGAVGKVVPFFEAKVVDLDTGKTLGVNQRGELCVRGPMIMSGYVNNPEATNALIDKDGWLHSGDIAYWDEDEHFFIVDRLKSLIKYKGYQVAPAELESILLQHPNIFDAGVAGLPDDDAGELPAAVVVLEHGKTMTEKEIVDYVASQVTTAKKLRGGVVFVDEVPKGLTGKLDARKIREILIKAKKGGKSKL

Sequence of Concanavalin-A (Canavalia ensiformis) (P02866 whole entry, looked up): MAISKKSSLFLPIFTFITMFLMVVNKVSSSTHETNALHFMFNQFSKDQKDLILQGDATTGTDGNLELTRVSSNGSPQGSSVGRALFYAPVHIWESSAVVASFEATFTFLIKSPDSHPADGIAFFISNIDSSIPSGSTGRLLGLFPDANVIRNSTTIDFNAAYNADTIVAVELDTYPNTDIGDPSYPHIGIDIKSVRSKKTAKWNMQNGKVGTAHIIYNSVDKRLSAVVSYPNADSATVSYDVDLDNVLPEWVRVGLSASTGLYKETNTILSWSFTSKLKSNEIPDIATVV
Sequence of Follistatin (Homo sapiens) (P19883 whole entry, looked up): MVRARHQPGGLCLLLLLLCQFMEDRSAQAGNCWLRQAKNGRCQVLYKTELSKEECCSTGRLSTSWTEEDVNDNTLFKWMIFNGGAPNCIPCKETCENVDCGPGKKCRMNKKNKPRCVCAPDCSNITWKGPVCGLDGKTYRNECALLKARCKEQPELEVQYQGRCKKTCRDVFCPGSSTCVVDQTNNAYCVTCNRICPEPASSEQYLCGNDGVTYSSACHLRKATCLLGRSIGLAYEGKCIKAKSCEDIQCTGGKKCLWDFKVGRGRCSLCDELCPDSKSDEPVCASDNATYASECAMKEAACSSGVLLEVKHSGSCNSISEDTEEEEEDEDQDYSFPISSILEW
Sequence of Focal adhesion kinase 1 (Homo sapiens) (Q05397 whole entry, looked up): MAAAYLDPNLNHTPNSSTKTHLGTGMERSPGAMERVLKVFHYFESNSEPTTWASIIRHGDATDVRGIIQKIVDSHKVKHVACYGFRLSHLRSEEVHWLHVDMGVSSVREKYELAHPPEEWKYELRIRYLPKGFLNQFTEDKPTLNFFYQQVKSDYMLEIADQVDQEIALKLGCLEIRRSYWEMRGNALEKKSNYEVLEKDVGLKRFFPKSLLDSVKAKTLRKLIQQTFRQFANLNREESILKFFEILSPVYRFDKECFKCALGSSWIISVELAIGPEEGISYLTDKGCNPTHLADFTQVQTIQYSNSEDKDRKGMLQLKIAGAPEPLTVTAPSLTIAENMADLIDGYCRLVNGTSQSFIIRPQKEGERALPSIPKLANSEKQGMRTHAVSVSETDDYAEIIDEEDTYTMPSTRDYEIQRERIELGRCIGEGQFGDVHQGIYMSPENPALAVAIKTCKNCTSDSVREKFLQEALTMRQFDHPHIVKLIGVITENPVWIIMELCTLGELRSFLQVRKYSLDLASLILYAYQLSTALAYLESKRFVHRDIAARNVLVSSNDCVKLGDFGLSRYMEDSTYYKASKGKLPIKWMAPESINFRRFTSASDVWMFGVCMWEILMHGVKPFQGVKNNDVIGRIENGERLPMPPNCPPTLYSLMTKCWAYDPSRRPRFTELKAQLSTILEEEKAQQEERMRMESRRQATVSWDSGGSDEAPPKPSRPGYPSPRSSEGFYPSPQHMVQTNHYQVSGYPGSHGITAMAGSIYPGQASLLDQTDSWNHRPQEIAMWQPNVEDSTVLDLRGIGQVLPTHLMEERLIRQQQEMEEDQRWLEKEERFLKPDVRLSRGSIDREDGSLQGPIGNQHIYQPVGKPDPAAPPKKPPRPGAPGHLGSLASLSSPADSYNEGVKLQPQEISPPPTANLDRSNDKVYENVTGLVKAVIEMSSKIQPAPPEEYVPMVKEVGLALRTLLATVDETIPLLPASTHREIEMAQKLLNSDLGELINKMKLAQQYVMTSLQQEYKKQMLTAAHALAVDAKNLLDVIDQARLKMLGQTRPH
Sequence of Albumin (Bos taurus) (P02769 whole entry, looked up): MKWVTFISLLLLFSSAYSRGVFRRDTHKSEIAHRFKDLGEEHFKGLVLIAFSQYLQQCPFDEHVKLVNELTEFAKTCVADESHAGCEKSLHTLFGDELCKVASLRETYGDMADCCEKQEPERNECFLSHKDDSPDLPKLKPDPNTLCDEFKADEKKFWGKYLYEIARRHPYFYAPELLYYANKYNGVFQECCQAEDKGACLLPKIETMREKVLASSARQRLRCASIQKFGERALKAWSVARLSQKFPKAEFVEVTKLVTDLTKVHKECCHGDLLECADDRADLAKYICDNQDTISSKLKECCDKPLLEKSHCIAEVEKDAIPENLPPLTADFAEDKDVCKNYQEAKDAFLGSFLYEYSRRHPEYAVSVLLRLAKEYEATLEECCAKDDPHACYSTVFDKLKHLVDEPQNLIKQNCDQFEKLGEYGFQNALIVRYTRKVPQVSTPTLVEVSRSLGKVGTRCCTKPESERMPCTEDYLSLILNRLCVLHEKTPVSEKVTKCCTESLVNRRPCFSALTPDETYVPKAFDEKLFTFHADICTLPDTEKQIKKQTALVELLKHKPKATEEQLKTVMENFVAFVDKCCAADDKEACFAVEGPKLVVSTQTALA
Sequence of Fibroblast growth factor 2 (Homo sapiens) (P09038 whole entry, looked up): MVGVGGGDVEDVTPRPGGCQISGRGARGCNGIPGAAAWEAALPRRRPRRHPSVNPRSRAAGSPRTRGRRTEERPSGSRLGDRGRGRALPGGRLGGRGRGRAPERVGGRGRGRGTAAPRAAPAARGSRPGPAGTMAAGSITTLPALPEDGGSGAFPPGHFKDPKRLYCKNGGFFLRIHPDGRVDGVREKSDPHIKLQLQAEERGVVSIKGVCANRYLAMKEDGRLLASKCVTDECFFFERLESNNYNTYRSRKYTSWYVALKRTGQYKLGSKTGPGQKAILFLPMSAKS

Take `COc1ccc(O[C@H]2C=C[C@@H](c3ccccc3)O[C@@H]2COC(=O)CCC(C)=NO[C@H](C)c2cn([C@@H]3COC[C@H]3O)nn2)cc1`: the composite z-score with Albumin (Bos taurus) is 0.454; in [2], -0.015; in [3], -0.211; in experiment [4], -0.106; in experiment [5] it was -0.208; in experiment [6], 0.263. The composite z-score was 0.771 in the experiment on Sam68 (KHDRBS1); 0.656 in experiment [7]; 0.427 in experiment [8]; 1 in experiment [9]; 0.225 in experiment [10]; 0.149 in experiment [11]. Moreover, the composite z-score is 0.517 in experiment [12]; 0.368 in experiment [13]; 0.459 in experiment [14]; 0.701 with Lefty1; -0.151 in [16]. Further, in [1], the composite Z-score is 0.362 (inactive). Besides, the figures for the z-score in [15] and in [17] were -1.56 and 0.884 (inactive), respectively.

Consider `COc1cccc([C@@H]2Oc3ccc(Br)cc3C(=O)[C@H]2O)c1`, for which the composite z-score with Albumin (Bos taurus) is 0.705; in experiment [2], -0.0111; in experiment [3], -0.084; in [4] it was 0.439; in [5] it was 0.599; in experiment [6], 0.214. Further, the composite z-score with Sam68 (KHDRBS1) was found to be 0.26; in [7], 0.432; in [8] it was 1.11; in [9], 0.26; in experiment [10], 0.615; in [11] it was 0.586. Moreover, the composite z-score in [12] was 0.946; in [13], 0.453; in experiment [14], 0.267; in the experiment on Lefty1, 0.732; in [16], 0.282. For the same compound, the composite Z-score in [1] is 0.38 (inactive). For the same compound, the z-score was 1.08 in [15] and -3.5 (inactive) in experiment [17].

In the case of `CC[C@@H](c1ccccc1)n1c(=O)n2n(c1=O)[C@H]1[C@H](O)[C@@H]3O[C@@H]3C(=NOCC=C(C)CCC=C(C)C)[C@H]1CC2`, the composite z-score with Albumin (Bos taurus) is -0.258; in [2] it was 0.192; in experiment [3] it was -0.084; in experiment [4], 0.406; in experiment [5], 0.689; in [6] it was -0.194. The composite z-score in the experiment with Sam68 (KHDRBS1) worked out at 1.29; in experiment [7] it was 0.552; in experiment [8] it was 0.548; in experiment [9] it was 0.592; in experiment [10], 1.1; in experiment [11] it was 0.301. Also, the composite z-score in experiment [12] turned out to be 0.417; in experiment [13] it was 0.708; in experiment [14], 0.55; in the experiment with Lefty1 it was 1.25; in [16], 0.359. Moreover, the composite Z-score in [1] is -0.183 (inactive). In addition, the z-score was 0.0549 in experiment [15] and -0.726 (inactive) in experiment [17].

For `COc1ccccc1CN1C(=O)c2ccccc2[C@@]2(Cc3ccccc3N(C(C)C)C2=O)[C@@H]1c1ccc(CO)cc1`, the composite z-score with Albumin (Bos taurus) was 0.282; in experiment [2], -0.0581; in experiment [3] it was -0.117; in [4], -0.0384; in [5], 0.209; in [6], 0.21. The composite z-score was -0.067 in the experiment with Sam68 (KHDRBS1); -0.381 in experiment [7]; 0.262 in experiment [8]; -0.166 in [9]; -0.263 in experiment [10]; -0.0604 in [11]. Further, the composite z-score in experiment [12] is -0.586; in experiment [13], -0.13; in [14] it was -0.609; with Lefty1 it was -0.404; in [16] it was 0.57. In addition, the composite Z-score in [1] is 0.0371 (inactive). Moreover, the values for the z-score in [15] and in [17] were 0.427 and -1.08 (inactive), respectively.

Take `C=CC[C@@H]1C=C[C@H](ON=C(C)CCN2CCc3nc(CC)c(CC)cc3C2)[C@@H](CO)O1`: the composite z-score is 0.7 with Albumin (Bos taurus); 0.325 in [2]; -0.131 in [3]; 0.221 in experiment [4]; 0.226 in experiment [5]; 0.38 in [6]. The composite z-score with Sam68 (KHDRBS1) is 0.822; in experiment [7], 0.971; in experiment [8], -0.442; in [9], 0.242; in experiment [10], -0.202; in experiment [11], -0.191. Further, the composite z-score in [12] was -1.5; in experiment [13] it was 1.3; in experiment [14] it was 0.466; in the experiment on Lefty1, 1.48; in experiment [16], 0.0749. The composite Z-score in [1] was -2.12 (inactive). Also, the values for the z-score in experiment [15] and in [17] were 2.17 and 0.624 (inactive), respectively.
